Results filed as inconclusive are left out. The source made the active and inactive calls. Rule for the calls: active = hit-call score of the fitted dose curve at least 0.9, where 1 is the maximum; inconclusive = response in the unintended direction; inactive = score below 0.9.
Test: ATG_M_19_TRANS: Attagene TRANS-FACTORIAL HepG2 Assay for M19 Transcription Factor (Internal Marker) (AID 2282974)
Conditions: HepG2 Attagene TRANS-FACTORIAL M19 internal marker reporter
Description: ATG_TRANS is a cell-based, multiplexed-readout assay that uses HepG2, a human liver cell line, with measurements taken at 24 hours after chemical dosing in a 24-well plate.ATG_M_19_TRANS is one of 30 assay component(s) measured or calculated from the ATG_TRANS assay. It is designed to make measurements of mRNA induction, a form of inducible reporter, as detected with fluorescence intensity signals by Reverse transcription polymerase chain reaction (RT-PCR) and Capillary electrophoresis technology.Data from the assay component ATG_M_19_TRANS was analyzed into 1 assay endpoint. This assay endpoint, ATG_M_19_TRANS, was analyzed in the positive analysis fitting direction relative to DMSO as the negative control and baseline of activity. Using a type of inducible reporter, measures of mRNA for gain-of-signal activity can be used to understand the background control at the transcription factor-level as they relate to the gene . Furthermore, this assay endpoint can be referred to as a secondary readout, because this assay has produced multiple assay endpoints where this one serves a background control function. To generalize the intended target to other relatable targets, this assay endpoint is annotated to the background measurement intended target family, where the subfamily is internal marker.
Human liver HepG2 cells are transiently transfected with multiple reporter transcription units (MRTUs) in 6-well plates using FuGene 6 reagent (Roche; 3 ml FuGene/1 mg DNA). The MRTU constructs are regulated by a cis-regulating element (promoter). […] A major difference between the CIS and TRANS system is that in CIS activities of endogenous TFs are measured, whereas the TRANS assay evaluates changes in activities of exogenous, chimeric NR-Gal4 proteins. […] At the end of 24 hour incubation, total RNA was isolated using TriZol reagent (Invitrogen). The isolated RNA is then reverse-transcribed using oligo(dT) primer and Mo-MLV reverse transcriptase (Invitrogen) with DNAse I (Ambion) treatment for 30 min. The one-tenth of the produced cDNA was amplified by PCR using Taq DNA polymerase (Invitrogen) and two reporter sequence-specific primers. The PCR products were fluorescently labeled by primer extension with 6-arboxyfluorescein (6-FAM) 5'-labeled reporter sequence-specific primer (2 min at 95 C, 20 s at 68 C and 10 min at 72 C) and these products were digested with 5U of HpaI (New England Biolabs) for 2h at 37 C. The fragments were purified using Qiaquick PCR columns (Qiagen), analyzed on an ABI 3130xL genetic analyzer (Applied Biosystems) with peak positions identified by using a set of X-rhodamine (ROX)-labeled MapMarker1000 molecular weight standards (BioVentures). The raw capillary electrophoresis data was processed using Attagraph software (Attagene).

| SMILES | outcome |
| --- | --- |
| C=CCc1cc(S(=O)(=O)c2ccc(O)c(CC=C)c2)ccc1O | inactive |
| CC(C)C(=O)Nc1ccc([N+](=O)[O-])c(C(F)(F)F)c1 | inactive |
| CCCCCCCCCC | inactive |
| NCC(F)(F)C(F)(F)C(F)(F)C(F)(F)F | inactive |
| CCN(CC)C(=S)SSC(=S)N(CC)CC | inactive |
| NC(N)=O | inactive |
| O=C(N[C@H](CO)[C@H](O)c1ccc([N+](=O)[O-])cc1)C(Cl)Cl | inactive |
| NNC(=O)c1ccncc1 | inactive |
| CCCC(CCC)C(=O)O | inactive |
| OC(CCl)CCl | inactive |
| O=C(O)c1cccc(C[C@@H]2COc3ccc(OCc4nc5cc(F)ccc5s4)cc3[C@@H]2O)c1 | inactive |
| OCC(CO)(CO)CO | inactive |
| C[Si](C)(C)C(F)(F)C(F)(F)C(F)(F)F | inactive |
| O=S(=O)(O)CCC(F)(F)C(F)(F)C(F)(F)C(F)(F)C(F)(F)C(F)(F)F | inactive |
| c1ccc2c(c1)-c1cccc3c1c-2cc1ccccc13 | inactive |
| c1ccc2cc3ccccc3cc2c1 | inactive |
| FC(F)=C(F)C(F)(F)C(F)(F)C(F)(F)C(F)(F)C(F)(F)C(F)(F)F | inactive |
| O=C(O)c1cccc(C(=O)O)c1 | inactive |
| O=S(=O)(O)c1ccc(N=Nc2c(O)ccc3cc(S(=O)(=O)O)ccc23)cc1 | inactive |
| CC(C)CCCCCCOC(=O)C1CCCCC1C(=O)OCCCCCCC(C)C (stereo not given) | inactive |

| SMILES | outcome |
| --- | --- |
| Nc1ccn([C@@H]2O[C@H](CO)[C@@H](O)[C@@H]2O)c(=O)n1 | inactive |
| O=C(O)CO | inactive |
| O=c1[nH]cnc2c1ncn2[C@H]1CC[C@@H](CO)O1 | inactive |
| CCCCCOC(C)=O | inactive |
| CCCCCCCCN(C)C | inactive |
| CC1(C)C(=O)N(Cl)C(=O)N1Cl | inactive |
| OCc1ccccc1 | inactive |
| CCCCCCCCCCCCCCCCOS(=O)(=O)O | inactive |
| OC(Cn1cncn1)(Cn1cncn1)c1ccc(F)cc1F | inactive |
| CCCCCCCCCCCCCCO | inactive |
| O=C(Cl)C(F)(F)C(F)(F)C(F)(F)C(=O)Cl | inactive |
| Cc1nc(-c2ccccn2)ncc1C(=O)Nn1cc(C)c2cc(F)ccc21 | inactive |
| Cn1c(=O)c2[nH]cnc2n(C)c1=O | inactive |
| Cc1ncc([C@@H](CCCCCCc2ccc3c(n2)NCCC3)CC(=O)O)cn1 | inactive |
| Cc1cccc(O)c1C | inactive |
| CC(C)CC(C)O (stereo not given) | inactive |
| O=C1CN(N=Cc2ccc([N+](=O)[O-])o2)C(=O)N1 | inactive |
| FC(F)(F)C(F)(F)C(F)(F)C(F)(F)C(F)(F)C(F)(F)I | inactive |
| OCc1c[nH]c2ccccc12 | inactive |
| S=P(N1CC1)(N1CC1)N1CC1 | inactive |

Reference: PubChem BioAssay (EPA / NIEHS)
